Sampled rows, rich in hits. Any-hit rate of the full collection: about 10%.
PNC assembly inh – blocks assembly of the perinucleolar compartment; PC3M PTB-GFP, PNC prevalence imaging, 16 h; stronger effect = lower value; activity change (PNC), negative = inhibition, % at 10 µM; hit rate 3.1% among 140,000;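 active = readout at or below -70, meaning at least 70% loss of cells showing the perinucleolar compartment, a nuclear body marking cancer cells; inconclusive = readout between -30 and a set limit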;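 also: plate controls were DMSO wells for no effect and camptothecin positive control wells for full effect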
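Compounds are pinned in duplicate onto adhered PC3M cells stably expressing GFP-tagged PTB and incubated 16 h at 37 C. Cells are then fixed, nuclei stained with Hoechst, and PNC-positive cells counted.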
Lamin A splicing – LMNA splicing modulation. HeLa LMNA splicing GFP/RFP minigene ratio, 48 h. Potency, µM (highest dose often 46.1 µM), for the others: top-dose ratio change, negative = inhibition, most hits filed as inhibitors. hit rate 0.01% among 200,000. AID 1487; active = well fitted inhibition curve with a large enough effect in the signal ratio, with a control signal flat, not every such curve was filed as active; inconclusive = small, poorly fitted or top-dose-only effect, or effect the other way, or a change in a side signal; the % refers to the signal ratio; also: potency is read from the fitted curve at half-maximal effect
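Read-out is the ratio of GFP to DsRed2 object intensity, acquired by 488 nm laser-scanning cytometry on HeLa lamin A-EGFP minigene reporter cells. Compound incubation 48 hrs at 37 °C in Opti-MEM with 2% FBS; DMSO 0.5% final.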
ALDH1A1 block – blocks purified human ALDH1A1 activity | hit rate 7.3% among 220,000 | P00352 | Purified ALDH1A1, NADH fluorescence, propionaldehyde substrate | Potency, µM (doses to about 75.3 µM), inactives show at the highest dose activity, negative = inhibition, usual class: inhibitors | AID 1030;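 also: potency is read from the fitted curve at half-maximal effect; plate controls were no enzyme wells and a reference inhibitor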
12-hLO inh – blocks human 12-lipoxygenase activity. hit rate 0.12% among 150,000. Potency, µM (doses to about 57.1 µM), for the others: top-dose activity change, negative = inhibition, most hits filed as inhibitors. P18054. purified 12-hLO, xylenol orange hydroperoxide absorbance; active = well fitted inhibition curve with a large enough effect; inconclusive = small, poorly fitted or top-dose-only effect; also: potency is read from the fitted curve at half-maximal effect; nearly all actives have a fitted effect of over 55% in size
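150 nM 12hLO, 25 mM Hepes pH 7.0 + 0.01% Triton X-100; cpd preinc 15 min RT; 40 uM arachidonic acid, 30 min RT; Fe-XO 30 min; A573/A405 ratio as read-out.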
HPGD inh – inhibitors of human 15-hydroxyprostaglandin dehydrogenase (HPGD); purified HPGD, NADH fluorescence kinetic, PGE2 substrate; Potency, µM, for inactives: top-dose activity change, negative = inhibition, most hits filed as inhibitors; hit rate 4.3% among 150,000; AID 894; also: potency is read from the fitted curve at half-maximal effect
Target sequence (P15428 whole entry, looked up): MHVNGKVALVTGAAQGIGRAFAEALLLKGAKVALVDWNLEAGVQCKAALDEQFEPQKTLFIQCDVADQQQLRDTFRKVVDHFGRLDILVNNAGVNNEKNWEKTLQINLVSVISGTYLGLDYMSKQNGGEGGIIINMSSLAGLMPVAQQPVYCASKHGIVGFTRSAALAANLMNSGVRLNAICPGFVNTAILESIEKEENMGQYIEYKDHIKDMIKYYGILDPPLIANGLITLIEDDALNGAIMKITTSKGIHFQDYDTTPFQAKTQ
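20 nM HPGD preincubated 15 min at room temperature with compound in 50 mM Tris-HCl pH 8, 0.01% Tween 20. Started with 1 mM NAD+ and 30 uM prostaglandin E2; NADH fluorescence (360/450 nm) read 5 times over 30-s intervals, last minus first.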
* = called active by the depositor; ? = inconclusive; . = no result given; [ ] = remark or other dose. Unless noted, calls follow the shape of the dose curve; as a rule, active = well fitted inhibition curve with a large enough effect (not every such curve was filed as active); inconclusive = small, poorly fitted or top-dose-only effect, or another doubt; inactive = no such curve, though single readings can be large or run the other way. Unless noted, % is scaled to controls: 0 for no effect and ±100 for the full control effect.

SMILES	PNC assembly inh	Lamin A splicing	ALDH1A1 block	12-hLO inh	HPGD inh
COc1ccc(CNC(=O)C2CCN(c3nc4ccc(C)cc4[nH]3)CC2)cc1	.	-16%[46 µM]	.	.	.
COCCCNC(=O)Cn1c(=O)n(CCCCCC(=O)NCc2ccc3c(c2)OCO3)c(=O)c2sccc21	.	.	-9%	.	.
Cc1nccn1CC(O)COc1ccccc1 (configuration not stated)	247	-11%	7%	1%	-1%
CN(C)S(=O)(=O)c1ccc(NS(=O)(=O)/C=C/c2ccccc2)cc1	4	-15%	?	9%	-12%
C=CCNC(=S)N1CCN(c2cccc(C(F)(F)F)c2)CC1	-113*	?	5%	-1%	-4%
CCCCc1nn2c(=O)cc(COC(=O)c3ccc(NC(=O)C4CCCCC4)cc3)nc2s1	.	-2%[46 µM]	.	.	.
N#CC1=C2SCN(c3ccccc3)CN2C(=O)CC1c1c(Cl)cccc1Cl (configuration not stated)	34	5%	3.2µM*	28µM*	7.9µM*
O=C(CO/N=C/c1ccccc1OC(F)F)NCc1cccs1	-29	5%	8%	-3%	16µM*
COc1ccc(N2C(=O)/C(=C/c3cccs3)NC2=S)cc1	?	-4%	3.2µM*	1%	3.5µM*
O=C(CC1CS(=O)(=O)CC1CC(=O)Oc1ccccc1F)Oc1ccccc1F (configuration not stated)	29	-4%	7.1µM*	-2%	-13%
CCOC(=O)Cn1nnnc1C(C(C)C)N(Cc1cc2c(C)cc(C)cc2[nH]c1=O)C1CCCC1 (configuration not stated)	151	?	3.5µM*	-1%	-24%
COc1ccc(-c2nc(S(=O)(=O)c3ccc(C)cc3)c(N3CCCC3)o2)cc1	34	1%	?	0%	-2%
Cc1ccc(C2=NC(=O)/C(=C/c3cc(O)c(O)c(Br)c3)S2)cc1	.	.	10µM*	.	.
COC(=O)C1CCN(c2nc3ccccc3nc2C(C#N)C(=O)NCCc2ccccc2)CC1 (configuration not stated)	9	-4%	-4%	-1%	-5%
CCc1cccc(NC(=O)Cn2nc(-c3ccc(OC)cc3)ccc2=O)c1	.	-19%[46 µM]	.	.	.
COc1ccc(/C=C/C(=O)N2CCC(c3nc4ccccc4o3)CC2)cc1OC	.	-7%[46 µM]	.	.	.
Cc1ccc(CNC(=O)c2c(-c3cccc(Br)c3)noc2C)o1	.	-8%[46 µM]	.	.	.
O=c1c2c3c(sc2n(CCN2CCCCC2)c(=O)n1Cc1ccco1)CCCCC3	-2	0%	5.6µM*	-1%	-16%
O=C1/C(=C/c2ccco2)Oc2c1ccc(O)c2CN1CCCCC1	48	-10%	?	-8%	?
COC(=O)NC(CC(C)=O)c1cccc(F)c1 (configuration not stated)	.	.	5%[13.5 µM]	.	.
COc1ccccc1N=C1SCC(=O)N1c1ccccc1OC	44	1%	20µM*	-3%	?
Cc1ccc(S(=O)(=O)N2CCOCC(=O)NCCOCCNC(=O)COCC2)cc1	1	-1%	15%	-4%	-5%
O=C(NCc1ccccn1)c1cccc([N+](=O)[O-])c1	23	14%	3%	-5%	-9%
O=C(NC(=S)NNC(=O)c1ccccc1F)c1cccnc1	.	-18%[46 µM]	7.1µM*	.	.
CC1=C(C(N)=O)C(c2ccc(Cl)cc2Cl)n2ncnc2N1 (configuration not stated)	-23	7%	7%	2%	-3%
SMILES	PNC assembly inh	Lamin A splicing	ALDH1A1 block	12-hLO inh	HPGD inh
COc1ccc(N=C2CCS(=O)(=O)c3sccc32)cc1	.	.	10µM*	.	.
CCOC(=O)c1cc2occc2n1CC(=O)N1CCCc2ccccc21	-84*	-2%	8.9µM*	-17%	-16%
COc1ccccc1Cn1[nH]nnc1=S	.	.	4µM*	.	.
O=C(/C=C/c1ccccc1Cl)NCCc1ccccc1	24	?	-7%	-10%	16µM*
CCc1nnc(NS(=O)(=O)c2ccc(NS(=O)(=O)c3ccc(NC(C)=O)cc3)cc2)s1	?	-5%	-1%	6%	-8%
O=c1cc(CN2CCN(c3ccccc3F)CC2)c2cc(O)c(-c3ccccc3)cc2o1	20	-3%	28µM*	4%	-23%
O=S(=O)(c1ccccc1)N1CCC2(CCCN(C(c3ccccc3)c3ccccc3)C2)CC1	.	.	12%	1%	-3%
O=C1CCC([N+](=O)[O-])C(c2cc3c(cc2Cl)OCO3)N1 (configuration not stated)	.	19%[46 µM]	6%	.	.

Compound activity (PubChem)
